# Assay results reported in PubChem BioAssay AID449762 (Southern Research Specialized Biocontainment Screening …, 2010).
# Out of some 330,000 compounds screened, about 1,900 (0.58%) were called active. About 4% were inconclusive and are not listed. Only a sample is shown. Measured potencies and affinities stand elsewhere. Unmarked numbers belong to inactive results. Cut-off read from the data, not from the text of the source: inconclusive = inhibition above about 70% without an active follow-up result; inactive = below that.
# Experiment: M. tuberculosis growth inhibition, HTS (AID 449762);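 note: bacterial growth assessed after seven days of incubation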
# Conditions: M. tuberculosis H37Rv growth inhibition, 7H9 media; at 25 µM; stronger effect = higher value
row,Structure (SMILES),inhibition [%]
1,Cc1nnc(SCCC(=O)Nc2ccc(F)cc2)s1,58.3
2,Cc1ccc(NC(=O)c2ccccc2NC(=O)c2cccnc2)cc1,11.1
3,O=C(NNC(=S)Nc1ccccc1Cl)c1ccccc1,-3.72
4,CCn1cc(C(=O)NC(C)C)c(=O)c2cc(F)c(N3CCN(C(=O)c4ccco4)CC3)cc21,19.2
5,CCn1cc(C(=O)NCC(C)C)c(=O)c2cc(F)c(N3CCN(C(=O)c4ccco4)CC3)cc21,0.58
6,Cc1cc(C)nc(-n2nc(C)cc2NC(=O)c2ccc(S(=O)(=O)N3CCOCC3)cc2)n1,9.62
7,Cc1nn(C)c(C)c1/C=C(/C(=O)C(C)(C)C)n1cncn1,-1.56
8,CC(=O)N/C(=C\c1cccc([N+](=O)[O-])c1)C(=O)NC(C)C,-0.52
9,Cc1c(Oc2ccc(C(F)(F)F)cc2[N+](=O)[O-])ccc2c3c(c(=O)oc12)CCC3,-1.9
10,CCOc1ccc(N2C(=O)CC(NCC#N)C2=O)cc1 (configuration not stated),0.53
11,COc1ccc(/C=C2/Sc3ccc(C(=O)NCCCN4CCOCC4)cc3NC2=O)cc1OC,-4.7
12,O=C1Nc2cc(C(=O)NCCCN3CCOCC3)ccc2S/C1=C/c1ccccc1F,16.4
13,Cc1c(Cl)ccc2c(C(=O)O)cc(-c3ccccc3)nc12,0.17
14,COc1ccc(OC)c(-c2cc(C(=O)NC3CCCC3)c3ccccc3n2)c1,-8.38
15,CC1CCc2cc(F)ccc2N1C(=O)c1cccs1 (configuration not stated),1.29
16,CC(C)(C)c1cc(N2CCOCC2)n2ncc(-c3ccccc3)c2n1,3.06
17,Cc1nccn1-c1cc(C(C)(C)C)nc2c(-c3ccccc3)cnn12,-1.52
18,CCCCNC(=O)C1=C(N)C(C(=O)Nc2ccc(C)c(S(=O)(=O)N3CCCCC3)c2)SC1=Nc1ccc(C)cc1C (configuration not stated),-11.1
19,O=C(CCc1nc(-c2ccccc2Cl)no1)NC1CCCC1,-5.48

row,Structure (SMILES),inhibition [%]
1,COc1ccc(-c2cc(-c3ccccc3)c(C#N)c(S(C)(=O)=O)n2)cc1,8.53
2,CS(=O)c1nc(-c2ccc(Br)cc2)cc(-c2ccccc2)c1C#N (configuration not stated),65
3,CC1(C)Cc2nc3nc(SCC(=O)NCCc4ccccc4)n(-c4ccccc4)c(=O)c3cc2CO1,-2.48
4,S=C(Nc1cccc(Cl)c1)N1CCOCC1,-10.2
5,CCc1ccc2[nH]c(=O)c(CN(CCCN3CCOCC3)C(=O)Nc3ccccc3)cc2c1,4.92
6,Cc1ccc2[nH]c(=O)c(CN(CCCN3CCOCC3)C(=O)Nc3cccc(Cl)c3)cc2c1,10.9
7,C=CC[C@@H](CC(=O)N[C@H](CO)Cc1ccccc1)C(=O)N[C@@H](C)COC(=O)[C@@H](CC=C)Cc1ccc(F)cc1,3.8
8,COc1ccccc1N1CCN(CCCCOc2ccc(F)cc2)CC1,-1.86
9,Clc1cccc(OCCCCN2CCCCC2)c1,0.99
10,NC(=O)c1ccc(-c2ncc(-c3ccccc3)o2)cc1,51.1
11,COC(=O)c1ccc(-c2n[nH]c(=O)c3ccccc23)cc1,-2.05
12,CCN1C(=O)[C@H]2[C@@H](c3ccc(-c4ccc(C(C)=O)cc4)cc3)N3CCCC[C@@]3(C(=O)OC)[C@H]2C1=O,-6.49
13,CCCCN1C(=N)N([C@@H](CCC)CN2CCC[C@H]2CN2C(N)=NC[C@H]2C(C)C)C[C@H]1[C@H](C)CC,1.37
14,O=C(Cc1ccccc1)c1nc2ccccc2s1,-3.11
15,Cc1cc(C)cc(OCC(=O)OCC(=O)c2cc(C)n(C3CC3)c2C)c1,54.3
16,Cc1cc(C(=O)COC(=O)COc2ccc(C#N)cc2)c(C)n1C1CC1,3.67
17,CC(=O)NC(Cc1c[nH]c2ccccc12)C(=O)Nc1ccc2c(c1)OCO2 (configuration not stated),-2.05
18,C/C(=N/OC(=O)c1c(-c2ccccc2Cl)noc1C)c1cnccn1,3.98
19,COc1ccc(CN2CCNC(=O)C2CC(=O)N(C)Cc2cc(C)no2)cc1OC (configuration not stated),-7.74

row,Structure (SMILES),inhibition [%]
1,COC(=O)Cc1cc(=O)[nH]c(Nc2nc3ccccc3o2)n1,29.9
2,CCOC(=O)Cc1cc(=O)[nH]c(Nc2nc3ccccc3o2)n1,-2.99
3,C/C(Sc1nnc(Cc2ccccc2)o1)=C(/O)c1ccccc1,-0.32
4,S=C1NCCOCCOCCOCCOCCNC(=S)NCCOCCOCCOCCOCCN1,-3.9
5,Cc1ccc(SC/C(O)=C(\C#N)c2nc3ccccc3s2)cc1,1.37
6,N#C/C(=C(/O)COc1ccccc1)c1nc2ccccc2s1,56.1
7,O=C(O)CCc1nc(-c2ccccc2)c(-c2ccccc2)o1,6.1
8,O=C(CCc1nc(-c2ccccc2)c(-c2ccccc2)o1)OCc1ccc(Br)cc1,70.2
9,O=C(Nc1nc2ccc(S(=O)(=O)N3CCCC3)cc2s1)c1ccco1,-2.95
10,COc1ccccc1-n1c(/C=C/c2ccccn2)nc2ccccc2c1=O,-5.93
11,CC(C)N(C(=S)Nc1cc(S(=O)(=O)N2CCOCC2)ccc1Cl)c1ccccc1,-5.84
12,Cc1cc(NC(=O)c2cc(-c3cccs3)nc3ccccc23)no1,-0.3
13,NNC(=O)c1cc(-c2cccs2)nc2ccccc12,9.4
14,CC(C)N(C1=N/C(=C\c2ccco2)C(=O)N1c1ccccc1)C(C)C,-0.07
15,Cc1noc(C(F)(F)F)c1C(=O)NNC(=O)c1cccc(C(F)(F)F)c1,3.93
16,CCOC(=O)C1C(=O)NC(SCC(=O)Nc2nccs2)=C(C#N)C1c1ccccc1OCC (configuration not stated),55.1
17,CC1CCCCN1CCNC(=O)C1CCCN(S(=O)(=O)c2cccc3nsnc23)C1 (configuration not stated),3.33
18,CN(C)c1nc(NCc2ccccc2)nc(N/N=C/c2ccc(Cl)cc2Cl)n1,9.37
19,CN(C)c1nc(NCc2ccccc2)nc(N/N=C/c2ccc(Br)cc2)n1,3.27
